Reference: PubChem BioAssay AID1159580 (chemical genetic matrix, 2015)
Hit rate of the full screen: of about 5,500 compounds, about 2,000 (36%) were called active. Inconclusive results (about 18%) are left out. No stated cut-off is given here; in the data, active means normalized growth mostly below about 0.91 (no sharp cut-off); inconclusive means no clear call, values can overlap the other calls; inactive means mostly above about 0.92. The list shows a part of the results.

Assay: chemical genetic growth profiling, strain panel (AID 1159580);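 further: tested at 20 µM; growth read once vehicle control cultures reached saturation at 30 °C; 1 = growth at the plate median or of vehicle wells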
Conditions: S. cerevisiae deletion strains, growth OD

Measured: normalized growth

CCNC(=O)[C@H]1O[C@@H](n2cnc3c(N)nc(NCCc4ccc(CCC(=O)O)cc4)nc32)C(O)[C@H]1O (some centres undefined)
inactive: locus YAL040C, strain CLN3, stronger effect = lower value 0.963 | locus YCL061C, strain MRC1 (second series), stronger effect = lower value 0.991 | locus YDR363W, strain ESC2, stronger effect = lower value 0.972 | locus YER002W, strain NOP16, stronger effect = lower value 0.995 | locus YGR078C, strain PAC10, stronger effect = lower value 0.992 | locus YJR075W, strain HOC1, stronger effect = lower value 0.999 | locus YMR307W, strain GAS1, stronger effect = lower value 1 | locus YNL153C, strain GIM3, stronger effect = lower value 1 | locus YNL175C, strain NOP13, stronger effect = lower value 0.98 | locus YNL197C, strain WHI3, stronger effect = lower value 0.981 | locus YNL224C, strain SQS1, stronger effect = lower value 1.03 | locus YOR083W, strain WHI5 (second series), stronger effect = lower value 0.978 | locus YPL055C, strain LGE1, stronger effect = lower value 0.953 | locus YPL241C, strain CIN2, stronger effect = lower value 0.976
